Drawing on PubChem BioAssay AID492953 (The Scripps Research Institute Molecular Screening Center, 2010), this text covers inhibition for 94 compounds.

The inhibition is the relative decrease from the control value, in per cent.

Each structure is given as a SMILES string. Hit rate of the full screen: of about 340,000 compounds, about 4,200 (1.2%) were called active.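 Rule for the calls: active = inhibition above the mean of all tested compounds plus 3 SD (cut at about 24% in these data); inactive = the rest.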 This excerpt belongs to a sample that is enriched for actives.

This experiment deals with Platelet-activating factor acetylhydrolase IB subunit alpha2 (Homo sapiens) (UniProt P68402). The experiment in a line: inhibition of PAF acetylhydrolase 1b subunit 2 – biochemical, fluorescence polarization, human, primary screen (AID 492953).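 Note: 0% = enzyme with DMSO and 100% = wells lacking PAFAH1B2.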 As to conditions: recombinant PAFAH1B2, FP-rhodamine activity probe, at 3.39 µM, hits give high values.
Sequence of Platelet-activating factor acetylhydrolase IB subunit alpha2 (Homo sapiens) (P68402 whole entry, looked up): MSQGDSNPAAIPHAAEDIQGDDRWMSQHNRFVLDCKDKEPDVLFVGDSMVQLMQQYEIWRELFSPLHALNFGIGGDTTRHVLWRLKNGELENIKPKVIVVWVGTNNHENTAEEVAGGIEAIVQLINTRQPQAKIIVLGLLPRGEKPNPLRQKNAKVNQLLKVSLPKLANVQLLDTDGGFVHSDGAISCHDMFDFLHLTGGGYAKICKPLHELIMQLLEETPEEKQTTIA
Consider `O=C(CCC(=O)c1ccccc1)NCc1cccc(C(F)(F)F)c1`, for which the inhibition was 2.04% (inactive). In the case of `CC(Oc1ccc(Cl)cc1)C(=O)Nc1ncccn1` (centres undefined) it was 5.55% (inactive); in that of `O=C1C(Cl)=C(Oc2ccccc2)C(=O)c2ccccc21`, 33.9% (active); in that of `CC(C)c1nc(CNC(=O)CC2C(=O)NCCN2Cc2cccc(F)c2F)cs1` (centres undefined), 3.42% (inactive). On to `COc1ccc(Cl)cc1NC(=O)CCS(=O)(=O)c1ccc(Br)cc1`, for which the inhibition is 10% (inactive).

With `CCC(C)[C@H]1COCCS(=O)(=O)N1Cc1ccc(C)cc1` (some centres undefined), the inhibition is 7.04% (inactive). The same measure for `COc1ccc(CNCCCNCc2ccc(OC)c(OC)c2)cc1OC`: 2.53% (inactive); for `CC1CCC2CCCCC2N1C(=O)c1cc([N+](=O)[O-])cc([N+](=O)[O-])c1` (centres undefined): 24.7% (active); for `O=C(c1ccc(Cl)c(S(=O)(=O)N2CCCCC2)c1)N1CCCCCC1`: -0.08% (inactive). The same measure for `Cc1ccc(N(CCC(=O)O)S(=O)(=O)c2cccc(C(F)(F)F)c2)cc1`: 19.6% (inactive); for `Cc1ccc(NC(=O)N2CCSc3ccccc32)cc1`: 7.44% (inactive).

Turning to `Cc1cc(=O)[nH]c(SCc2cc(Cl)ccc2OC(F)F)n1`, the inhibition was 26.4% (active). `COC(=O)c1cc(S(=O)(=O)N2CCC(C(N)=O)CC2)oc1C`: the inhibition is -0.09% (inactive). Consider `CCN(C(=O)COC(=O)c1cc(NS(=O)(=O)c2ccc(Cl)c([N+](=O)[O-])c2)ccc1O)C1CCCCC1`, for which the inhibition is 45.9% (active). The same measure for `COC(=O)c1sccc1NS(=O)(=O)c1ccc(F)cc1F`: 0.87% (inactive). In the case of `CCC(=O)Nc1nnc(S(=O)(=O)N(CC(C)C)c2ccccc2)s1` it was 17.8% (inactive); in that of `CC(=O)Nc1ccc(S(=O)(=O)Oc2ccc(Br)cc2C(=S)N2CCOCC2)cc1`, 0.45% (inactive); in that of `C=CCC[C@H](Cc1ccc(F)cc1)C(=O)OC[C@@H](NC(=O)[C@@H](CC=C)CC(=O)N[C@H](CO)Cc1ccccc1)C(C)(C)C`, 13.2% (inactive). As to `CCOc1cc(/C=C(/C#N)c2ccc(Cl)cc2)cc(Cl)c1OCC(=O)O`, the inhibition is 71.1% (active). In the case of `O=C(O)/C=C/C(=O)NNc1ccc([N+](=O)[O-])cc1` it was 4.93% (inactive); in that of `Cc1nnc(NC(=O)CSc2nc(C3CCCCC3)nc3ccccc23)s1`, 0.98% (inactive); in that of `COc1cc(C(=O)Nc2cc(C(F)(F)F)ccc2-n2cncn2)cc(OC)c1OC`, -1.88% (inactive). On to `CCn1c(CNC(=O)c2cc(OC)c(OC)c(OC)c2)cc2cc(C)ccc21`, for which the inhibition is 2.65% (inactive). In the case of `Nc1ccc2nc3c(=O)[nH]c(=S)[nH]c3nc2c1`, the inhibition is 33.8% (active). `CC(=O)N1CCOc2ccc(S(=O)(=O)N3CCN(c4cccc(C(F)(F)F)c4)CC3)cc21`: the inhibition was 3.14% (inactive). On to `COc1ccccc1CCNC(=O)C1CCN(C(=O)/C=C/c2ccccc2)CC1`, for which the inhibition was 10.8% (inactive).

`COc1ccc(-c2cc(=O)oc3cc(OCC(=O)N[C@@H](Cc4c[nH]c5ccccc45)C(=O)O)ccc23)cc1`: the inhibition is 4.23% (inactive). As to `CCOC(=O)c1ccccc1OC(=O)Oc1ccccc1C(=O)OCC`, the inhibition is 4.58% (inactive). With `O=C1/C(=C\c2ccc(O)cc2)CCC1CNc1ccc(Cl)cc1` (centres undefined), the inhibition was -1.51% (inactive). In the case of `O=C(CSc1nc(C2CC2)nc2ccccc12)Nc1cccc(O)c1` it was -0.49% (inactive); in that of `O=C(NCc1ccc2c(c1)OCO2)c1c(O)nc2sccn2c1=O`, 5.79% (inactive). In the case of `O=C1CN(C(=O)COC(=O)C2CC(=O)N(Cc3ccco3)C2)c2ccccc2N1` (centres undefined), the inhibition is -0.96% (inactive). `NS(=O)(=O)c1ccccc1NC(=O)c1c(O)c2ccccc2[nH]c1=O`: the inhibition is 2.89% (inactive). As for `CSc1ccc(S(=O)(=O)N2CCC(C(=O)NCCc3ccccc3)CC2)cc1`, the inhibition is 0.35% (inactive). The same measure for `COc1cc(CC(=O)Nc2nc(-c3ccc(F)c(F)c3)cs2)cc(OC)c1OC`: 1.73% (inactive); for `Cc1ccc(S(=O)(=O)CCC(=O)OCC(=O)NCCc2ccc(S(N)(=O)=O)cc2)cc1`: -1.78% (inactive); for `N#Cc1c(-c2ccccc2)nc(SCc2cccc(C(F)(F)F)c2)[nH]c1=O`: 14.2% (inactive). Consider `O=C(COC(=O)Cn1[nH]c(=O)c2ccccc2c1=O)Nc1ncc(Cl)cc1Cl`, for which the inhibition is 2.27% (inactive). As to `Cc1ccc(C(=O)O)cc1S(=O)(=O)NCC1CCCO1` (centres undefined), the inhibition was -0.69% (inactive). For the compound `CC1(C)Cc2ccccc2-c2[nH]c(=S)[nH]c(=O)c21`, the inhibition is 26.1% (active).

Take `Cc1cc2oc(=O)cc(CN3CCN(Cc4ccccc4)CC3)c2cc1C`: the inhibition was -2.46% (inactive). In the case of `Cc1ccc(S(=O)(=O)N2CCN(S(=O)(=O)N3CCOCC3)CC2)cc1`, the inhibition was 2.69% (inactive). For the compound `NS(=O)(=O)c1ccc(N=Nc2c(O)[nH]c3ccc(Br)cc23)cc1`, the inhibition was 11.8% (inactive). The same measure for `O=C(O)CCSc1nnc(-c2ccccc2)n1-c1ccccc1`: 24.4% (active). With `Cc1cccc(NS(=O)(=O)c2ccc([N+](=O)[O-])cc2)n1`, the inhibition was 1.97% (inactive). Regarding `CC(C)(C)c1cc(CN2CCN(CCC#N)CC2)cc(C(C)(C)C)c1O`, the inhibition was 1.53% (inactive).

Regarding `C=CCn1c(-c2ccc3[nH]c(C)c(C)c3c2)n[nH]c1=S`, the inhibition was -1.88% (inactive). The same measure for `COc1cc(CNc2ncn[nH]2)ccc1OCc1ccccc1C`: -0.89% (inactive); for `CC1=CC(=NNS(=O)(=O)c2ccc([N+](=O)[O-])cc2)CC(C)(C)C1`: 31.9% (active). The same measure for `O=C(CNC(=O)c1cc(S(=O)(=O)N2CCOCC2)ccc1N1CCCC1)Nc1ccc(F)c(F)c1`: -4.31% (inactive). The same measure for `Cc1ccccc1/C=C\c1nc(O)c([N+](=O)[O-])c(=O)[nH]1`: 9.97% (inactive); for `CCCSc1nsc(N)n1`: 3.46% (inactive); for `CC1CN(Cc2ccccc2)C(=S)NC1=O` (centres undefined): 29.8% (active). For `COc1cc(Cl)c(C)cc1NC(=O)COC(=O)c1cc(SC)ccc1Cl`, the inhibition is -3.93% (inactive). For the compound `CC(Oc1ccc2c(-c3ccccc3)cc(=O)oc2c1)C(=O)NC(Cc1c[nH]c2ccccc12)C(=O)O` (centres undefined), the inhibition was 69.3% (active).

For the compound `C=CCn1c(C(C)NC(=O)CC)nc2ccccc21` (centres undefined), the inhibition is 0.58% (inactive).

Regarding `CN(CCCNC(=O)CN1C(=O)CC(C)(C)S(=O)(=O)c2ccccc21)C1CCCCC1`, the inhibition was 5.24% (inactive).

For the compound `Cc1ccc(C2CC(c3cccc(Br)c3)n3nc(N)nc3N2)cc1` (centres undefined), the inhibition was 0.4% (inactive).

As for `O=C(COc1cccc2c1CCNC2=O)NC1CCCCC1`, the inhibition is -3.94% (inactive). In the case of `COc1ccc(S(=O)(=O)NCCc2cc3ccc(C)c(C)c3[nH]c2=O)cc1` it was 24.7% (active); in that of `CC(C)(C)c1ccc(C(=O)N2CCN(CCNC(=O)C(=O)Nc3ccc(F)cc3)CC2)cc1`, 0.31% (inactive); in that of `O=C1N[C@@H](c2ccccc2)COC(=O)[C@H](Cc2ccc(F)cc2)C/C=C\C[C@@H]1CC(=O)N(CCO)Cc1ccccc1`, 4.49% (inactive). Regarding `CC1CC(C)CN(S(=O)(=O)c2cccc(C(=O)N3C(=O)c4cccc(N)c4C3=O)c2)C1` (centres undefined), the inhibition was 39.9% (active).

Take `Cc1ccc(CSc2nc(-c3ccccc3)c(C#N)c(=O)[nH]2)cc1`: the inhibition is 24.4% (active). As to `Nc1cc(N)nc(SCc2ccc(Cl)cc2)n1`, the inhibition was 24.1% (inactive).

`COc1ccc(CNC(=O)c2cc(=O)c3c(C)cc(C)cc3o2)cc1`: the inhibition is -0.18% (inactive). The same measure for `Cc1cc(C)cc(NC(=O)C(OC(=O)c2ccc(O)cc2)c2ccccc2)c1` (centres undefined): -4.34% (inactive); for `COc1ccc(-c2csc3ncnc(N4CCN(S(=O)(=O)c5cccc(F)c5)CC4)c23)cc1`: 5.03% (inactive); for `COc1ccc(C(CNC(=O)c2cc(S(=O)(=O)Nc3cccc(C)c3)ccc2C)N2CCCC2)cc1` (centres undefined): 4.75% (inactive). The same measure for `CCOC(=O)c1c(NC(=O)CSc2nnc(C)c(=O)[nH]2)sc2c1CCC2`: 66.8% (active); for `CSc1ncnc2c1ncn2CC(=O)C1CCC2C3CCC4=CC(=O)CCC4(C)C3CCC12C` (centres undefined): 3.57% (inactive); for `C=C(C)c1cccc(C(C)(C)NC(=O)NC2CCCC2)c1`: 4.81% (inactive). In the case of `O=C1NC2(CCCCCC2)C(=O)N1CCS(=O)(=O)Oc1ccccc1` it was 7.86% (inactive); in that of `CC1CN(Cc2ccco2)C(=S)N(c2ccccc2)C1=O` (centres undefined), 5.61% (inactive). With `O=S(=O)(Nc1ncnc2sccc12)c1cccc(F)c1`, the inhibition is -0.25% (inactive). In the case of `CCCC(O)(c1ccccc1)C(c1ccccc1)c1ccccn1` (centres undefined) it was 0.64% (inactive); in that of `CC(C)COc1ccc(C(=O)OCC(=O)NCCC2=CCCCC2)cc1`, 2.59% (inactive); in that of `O=C(O)CCn1cc(/C=C/C(=O)c2ccc(Cl)cc2)c(-c2cccc(Br)c2)n1`, 51.4% (active). In the case of `O=c1[nH]c(/C=C/c2cccc(Br)c2)nc2ccccc12` it was 1.93% (inactive). In the case of `Cc1cc(F)ccc1S(=O)(=O)Nc1ncnc2scc(-c3ccc(F)cc3)c12` it was 36.1% (active); in that of `O=C(O)c1ccc(NN=CC2=C(N3CCOCC3)/C(=C/c3ccccc3)CC2)cc1`, -2.37% (inactive). Regarding `CC1CC(=O)Nc2ccccc2N1C(=O)COc1ccc2cc(Br)ccc2c1` (centres undefined), the inhibition is 16.6% (inactive). As for `O=C(CNC1CCCCC1)NCC1(c2ccccc2)CCCC1`, the inhibition was 26.9% (active). For `Cn1c(=O)oc2cc(S(=O)(=O)NCCC(=O)NCc3ccccc3Cl)ccc21`, the inhibition was -3.01% (inactive).

On to `O=C(CN1C(=O)NC(Cc2ccccc2)(Cc2ccccc2)C1=O)NCC1CCCCC1`, for which the inhibition is 24.3% (active). In the case of `CCCc1cc(=O)n2[nH]c(SCc3ccccc3)nc2n1` it was 13.6% (inactive); in that of `O=[N+]([O-])c1ccc(NS(=O)(=O)c2ccccc2)c(Cl)c1`, 1.95% (inactive); in that of `CCc1c(C)n([O-])c2c([n+]1=O)CCCCC2`, 7.72% (inactive). The same measure for `CSC1=NC2(C)CCCCC2C12C=CC(=O)C=C2` (centres undefined): 24.6% (active); for `O=C(Cc1ccc(S(=O)(=O)N2CCOCC2)s1)Nc1ccc(Br)c(C(F)(F)F)c1`: -4.41% (inactive); for `COc1ccc(S(=O)(=O)NCCCc2ccccc2)cc1`: 13.7% (inactive). In the case of `Nc1scc(-c2ccncc2)c1Cl` it was 89.9% (active); in that of `COc1ccc(/C(N)=N/OC(=O)CCCc2ccccc2)cc1`, 6.71% (inactive); in that of `O=C(CCS(=O)(=O)c1ccccc1)NC1CCCC1`, 5.22% (inactive).
